# Assay results: PubChem BioAssay (EPA / NIEHS)
# Where “and” joins values, the source holds several entries; their conditions need not be identical. Identical values can stand only once. Inconclusive results are not listed. Some compounds were tested as several samples or in several runs, with calls that do not always agree. Calls of active or inactive are those of the source. Rule for the calls: active = hit-call score of the fitted dose curve at least 0.9, where 1 is the maximum; inconclusive = response in the unintended direction; inactive = score below 0.9.
# Experiment: TOX21_p53_BLA_p2_viability: Viability Assessment in the Tox21 HCT-116 p53 Agonism Beta-lactamase Assay, Phase 2 (AID 2283591);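 note: compound exposure lasted 16 h at 37 °C; actives lower the ATP signal meaning cytotoxicity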
# Text: TOX21_p53_BLA_p2 is a cell-based, single-readout assay that uses HCT116, a human intestinal cell line, […] in a 1536-well plate.TOX21_p53_BLA_p2_viability is an assay readout measuring cellular ATP content and detected with CellTiter-Glo Luciferase-coupled ATP quantitation.TOX21_p53_BLA_p2_viability used a type of viability reporter where loss-of-signal activity can be used to understand changes in the cell viability. Furthermore, this assay endpoint can be referred to as a secondary readout, because this assay has produced multiple assay endpoints where this one serves a viability function. To generalize the intended target to other relatable targets, this assay endpoint is annotated to the cell cycle intended target family, where the subfamily is cytotoxicity.
# Thawing Method: Place 14 mL of pre-warmed thaw medium into a 15 mL of conical tub. Remove the vial of cells to be thawed from liquid nitrogen and thaw rapidly by placing at 37C in a water bath with gentle agitation for 1-2 minutes. Decontaminate the vial by wiping with 70% ethanol before opening in a biological safety cabinet. Transfer the vial contents drop-wise into 14 mL of thaw medium in a sterile 15-mL conical tub. Centrifuge cells at 900 rpm for 4 minutes and resuspend in thaw medium. Transfer contents to the T75 tissue culture flask containing Thaw Medium and place flask in a humidified 37C/5% CO2 incubator. Switch to growth medium at first passage.Propagation Method: Aspirate medium, rinse once in DPBS, add 0.25% Trypsin/EDTA and swirl to coat the cell evenly. Add an equal volume of Growth Medium to inactivate Trypsin after 2-3 minutes incubation at 37C. Centrifuge cells at 900 rpm for 4 minutes and resuspend in growth medium. Cell should be passage or fed at least twice a week.Assay Protocol: Harvest cells from culture in growth medium and resuspend in assay medium. 2.2 Dispense 4000 cells/5 uL/well into 1536-well black/clear bottom plates using a Multidrop dispenser. After the cells were incubated at 37C for 5 hours, 23 nL of compounds dissolved in DMSO were transferred to the assay plate by a PinTool resulting in a 217-fold dilution. Incubate the plates for 16 hours at 37C, 5% CO2. Add 1 uL of 6X LiveBLAzer FRET B/G (CCF4-AM) Substrate Mixture to each well using a BioRAPTR dispenser and incubate the plates at room temperature for 2 hours. Measure fluorescence intensity at 460 and 530 nm emission and 405 nm excitation by an Envision detector. Data is expressed as the ratio of 460nm/530nm emissions. Add 4 uL of Cell-titer Glo to each well using BioRAPTR and incubate the plates at room temperature for […]. For cell viability readout that measures cytotoxicity, 4 ul/well of CellTiter-Glo reagent was added into the assay plates using a Flying Reagent Dispenser. After 30 min incubation at room temperature, the luminescence intensity in the plates was measured using a ViewLux plate reader.
SMILES,outcome,AC50
CCCCCCCCCC(=O)O,inactive,
CC/C(=C(/CC)c1ccc(O)cc1)c1ccc(O)cc1,,62 µM (active) and 73.4 µM (active)
CN1C(=O)N(c2ccccc2Br)Cc2cnc(Nc3ccc4c(c3)OCC(CO)O4)nc21 (stereo not given),,70.4 µM (active)
COc1cc(C(=O)NC2CCN(C)CC2)ccc1Nc1ncc2c(n1)N(C1CCCC1)CC(F)(F)C(=O)N2C,,47.4 µM (active)
CCOC(=O)O[C@H](C)OC(=O)c1ccc2c(c1)cc(C(=O)NC1CCN(C(C)C)CC1)n2Cc1cc(-c2ccc(Cl)s2)on1,,16.1 µM (active)
O=c1ccc2ccccc2o1,inactive,
Clc1cc(Cl)c2c(c1)N=C1CCCCCN1C2,inactive,
Cc1occc1C(=O)Nc1ccc(C(=O)N2CCC(F)(F)/C(=C\C(=O)N3CCC(N4CCCCC4)CC3)c3ccccc32)cc1,inactive,
CCCOC(=O)c1cc(O)c(O)c(O)c1,inactive,
Clc1ccccc1C(c1ccccc1)(c1ccccc1)n1ccnc1,inactive,58.2 µM (active)
CC1(C)NC(=O)N(c2ccc([N+](=O)[O-])c(C(F)(F)F)c2)C1=O,inactive,
O=C1c2ccccc2C(=O)N1CCc1noc(-c2ccc(CN3CCCCCC3)s2)n1,inactive,
CCCCOC(=O)c1ccc(O)cc1,inactive,
Cc1c2ccccc2c(C)c2c1ccc1ccccc12,inactive,
CCCCCc1ccc(N)cc1,inactive,
c1ccc2ccccc2c1,inactive,
CCCCCCCC[Si](OCC)(OCC)OCC,inactive,
Cc1cc2c(cc1C(F)(F)F)N(C(=O)Nc1ccc(Oc3cccnc3C)nc1)CC2,inactive,
C[C@]12CC[C@@H]3c4ccc(O)cc4CC[C@H]3[C@@H]1CC[C@H]2O,inactive,
Cc1cccc2ccccc12,inactive,

SMILES,outcome,AC50
CC(C)(c1cc(Br)c(O)c(Br)c1)c1cc(Br)c(O)c(Br)c1,,35.7 µM (active) and 46 µM (active)
CO[C@H]1/C=C/O[C@@]2(C)Oc3c(C)c(O)c4c(O)c(c(/C=N/N5CCN(C)CC5)c(O)c4c3C2=O)NC(=O)/C(C)=C\C=C\[C@H](C)[C@H](O)[C@@H](C)[C@@H](O)[C@@H](C)[C@H](OC(C)=O)[C@@H]1C,inactive,
CN1C(=O)CC[C@H]1c1cccnc1,inactive,
Cc1ccc(C(C)C)cc1,inactive,
CN(C)C(=O)C1(N2CCCCC2)CCN(CC[C@@]2(c3ccc(Cl)c(Cl)c3)CN(C(=O)c3ccccc3)CCO2)CC1,,37.8 µM (active)
c1ccc(C[n+]2cccc3ccccc32)cc1,inactive,
CCCCCCCCOC(=O)c1cc(O)c(O)c(O)c1,,27.6 µM (active)
COc1ccc2cc(S(=O)(=O)N[C@H](CC(=O)N[C@H](Cc3ccc(CN4[C@H](C)CCC[C@@H]4C)cc3)C(=O)N(C)C(C)C)c3ccc4c(c3)OCO4)ccc2c1,,74.2 µM (active)
Oc1ccc2ccccc2c1,inactive,
O=CCCCC=O,inactive,
OCCO,inactive,
COc1cccc([C@H](O)C2CCN(CCc3ccc(F)cc3)CC2)c1OC,inactive,
Oc1ccccc1,inactive,
CCCCCCCCCCCCO,inactive,
CC[C@H](NC(=O)c1cc(F)ccc1NS(=O)(=O)c1cccc2cccnc12)c1ccccc1,inactive,
CCCCCCCCOc1ccc(C(=O)c2ccccc2)c(O)c1,inactive,
CCCCCCCCCCCO,inactive,
CCCCOC(=O)CC(CC(=O)OCCCC)(OC(C)=O)C(=O)OCCCC,inactive,
O=C1O[C@H]([C@@H](O)CO)C(O)=C1O,inactive,
